Sampled rows, rich in hits. Any-hit rate of the full collection: about 2.5%.
WRN helicase inh: WRN helicase (human) inhibition. 0.46% of 360,000 active. WRN helicase unwinding, fluorescent forked duplex, kinetic. Potency, µM (top dose mostly 114 µM), inactives show at the highest dose activity change, negative = inhibition, usual class: inhibitors. Q14191; note: % is set by controls: 0 for no effect and ±100 for the full control effect; nearly all actives have a fitted effect of over 55% in size
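Kinetic red-fluorescence monitoring (525/598 nm) tracks WRN helicase activity after 100 nM fluorophore-quencher forked duplex and 2 mM ATP are added to 20 nM enzyme pretreated 15 min at room temperature with compound.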
POLH inh: DNA polymerase eta (human) inhibition | 1.2% of 390,000 active | recombinant Pol eta, fluorescent DNA replication assay | Q9Y253 | Potency, µM (top dose mostly 114 µM), inactives show top-dose activity change, negative = inhibition, actives largely listed as inhibitors | AID 588591; note: % is set by controls: 0 for no effect and ±100 for the full control effect
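Fluorescent replication assay: 50 nM final substrate added after a 15 min room-temperature compound preincubation with 10 nM enzyme. Signal taken at 0 min and again at 10 min.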
L3MBTL1 block: inhibitors of human L3MBTL1. Q9Y468. AlphaScreen L3MBTL1–H3K9me1 peptide binding. Potency, µM (doses to about 57.1 µM), for the others: at the highest dose activity, negative = inhibition, usual class: inhibitors. 0.66% of 230,000 active; note: % is set by controls: 0 for no effect and ±100 for the full control effect; nearly all actives have a fitted effect of over 60% in size
Target sequence (Q9Y468 whole entry, looked up): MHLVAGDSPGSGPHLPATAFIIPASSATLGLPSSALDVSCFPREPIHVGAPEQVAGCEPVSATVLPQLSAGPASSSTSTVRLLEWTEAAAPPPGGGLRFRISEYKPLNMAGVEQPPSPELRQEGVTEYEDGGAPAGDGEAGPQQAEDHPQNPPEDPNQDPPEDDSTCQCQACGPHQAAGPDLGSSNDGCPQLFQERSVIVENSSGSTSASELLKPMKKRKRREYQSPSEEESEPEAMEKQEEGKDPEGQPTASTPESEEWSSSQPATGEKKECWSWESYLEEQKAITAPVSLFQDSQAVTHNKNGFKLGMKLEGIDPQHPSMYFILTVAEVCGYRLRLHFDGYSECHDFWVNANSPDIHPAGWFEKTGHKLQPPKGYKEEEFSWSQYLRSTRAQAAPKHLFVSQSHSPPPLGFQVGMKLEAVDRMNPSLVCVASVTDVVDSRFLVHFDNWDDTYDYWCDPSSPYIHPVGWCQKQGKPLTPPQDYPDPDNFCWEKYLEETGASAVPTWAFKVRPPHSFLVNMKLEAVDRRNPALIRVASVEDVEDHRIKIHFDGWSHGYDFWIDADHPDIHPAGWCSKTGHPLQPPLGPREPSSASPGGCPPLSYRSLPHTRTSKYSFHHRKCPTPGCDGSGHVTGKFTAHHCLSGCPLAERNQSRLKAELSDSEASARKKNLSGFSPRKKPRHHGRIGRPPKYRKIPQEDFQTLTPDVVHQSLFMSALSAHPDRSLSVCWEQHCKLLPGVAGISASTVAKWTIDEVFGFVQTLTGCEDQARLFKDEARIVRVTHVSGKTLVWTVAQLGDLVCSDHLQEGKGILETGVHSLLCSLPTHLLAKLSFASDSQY
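L3MBTL1 (50 nM) pre-complexed 30 min with biotinylated H3(1-15)K9me1 peptide (75 nM), then compounds added for 30 min at room temperature; AlphaScreen streptavidin donor/nickel chelate acceptor beads (10 ug/mL final) read after 30 min dark incubation.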
POLB inh: DNA polymerase beta (human) inhibition. Potency, µM (doses to about 114 µM), without a hit: top-dose activity change, negative = inhibition, actives largely listed as inhibitors. AID 485314. Pol beta primer extension/strand displacement, fluorescence kinetic. P06746. 1.3% of 340,000 active; note: % is set by controls: 0 for no effect and ±100 for the full control effect
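Values derive from four-parameter Hill fits of normalized kinetic data: reads at 0 and 10 min following addition of 50 nM substrate to 10 nM Pol beta preincubated 15 min with compound.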
POLI inh: DNA polymerase iota (human) inhibition; 1% of 390,000 active; Q9UNA4; Pol iota fluorescent replication assay, 10 min; Potency, µM (highest dose often 115 µM), inactives show top-dose activity, negative = inhibition, usual class: inhibitors
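Fluorescent replication assay read twice, at 0 min and 10 min after adding 50 nM (final) substrate. Enzyme (10 nM) and compounds were first incubated 15 min at room temperature; enzyme-free buffer wells were negative controls.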
POLK inh: DNA polymerase kappa (human) inhibition; AID 588579; 0.53% of 400,000 active; purified Pol kappa, fluorescent DNA synthesis assay, 10 min; Potency, µM (titrated, usually from 107 µM), for the others: at the top dose activity, negative = inhibition, usual class: inhibitors; note: % is set by controls: 0 for no effect and ±100 for the full control effect
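Here, compound and 10 nM enzyme are combined for 15 min at room temperature; adding 50 nM substrate (final) starts DNA synthesis, tracked by fluorescence at 0 and 10 min against buffer-only wells.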
Numbers without * were called inactive; [ ] = dose if it differs, or a comment. Calls come from the whole dose curve; as a rule, active = well fitted curve in the direction sought with a large enough effect; inconclusive = small, poorly fitted or top-dose-only effect, or another doubt; inactive = no such curve, though single readings can be large; an effect the other way counts as inactive or inconclusive. Potency is the fitted concentration of half-maximal effect.

Screening CC(C)[C@H](NS(=O)(=O)c1cccc(Cl)c1)C(=O)OCC(=O)NC(=O)CN1CCCC1=O returned WRN helicase inh -9%, POLH inh 22µM*, L3MBTL1 block inconclusive, POLI inh 50µM* and POLK inh inconclusive.
Cc1ccc(OCC(=O)NCC2(N3CCOCC3)CCCCC2)cc1C was read as POLH inh -14%, POLB inh 3%, POLI inh 89µM* and POLK inh inconclusive.
O=C1c2ccccc2C(=O)c2c1cccc2-n1nnc2ccccc21 was read as WRN helicase inh -4%, POLH inh -12%, POLB inh -1%, POLI inh 61% and POLK inh 3%.
`Cc1ccc(CSc2nnc(SCC(=O)N/N=C/c3c[nH]c4ccccc34)s2)cc1` gave WRN helicase inh inconclusive, POLH inh inconclusive, POLB inh 7.9µM*, POLI inh 3.5µM* and POLK inh -22%.
For O=C(Nc1ccc(Br)cc1)c1ccc(-n2cnnn2)cc1 the results were WRN helicase inh 6%, POLH inh -17%, POLB inh 15%, POLI inh inconclusive and POLK inh -1%.
`COc1ccc2nc(-c3ccco3)c(-c3ccco3)nc2c1` gave WRN helicase inh 45µM*, POLH inh 3.2µM*, POLB inh 22µM*, POLI inh inconclusive and POLK inh inconclusive.
`COC(=O)CCC(=O)OC1(C)C(=O)C2=CN(c3ccc(OC)cc3)C(c3ccc(OC)cc3)=CC2=C(Br)C1=O` (stereo not drawn) gave WRN helicase inh -5%, POLH inh 4%, POLI inh inconclusive and POLK inh -7%.
`Oc1ccc(NCc2ccccc2OCc2ccccc2)cc1` gave WRN helicase inh -17%, POLH inh inconclusive, L3MBTL1 block inconclusive, POLB inh 5%, POLI inh 7.1µM* and POLK inh -11%.
Screening Cc1c(N=C2N=C(NC(=O)c3ccc(F)cc3)c3ccccc32)c(=O)n(-c2ccccc2)n1C returned WRN helicase inh -18%, POLH inh inconclusive, L3MBTL1 block 2%, POLB inh -3%, POLI inh inconclusive and POLK inh 13µM*.
Cc1ccc(NC(=O)Cn2nnc(C(=O)NCCc3ccccc3)c2N)cc1C was read as POLH inh -24%, POLB inh inconclusive, POLI inh 89µM* and POLK inh inconclusive.
Screening Cc1cccc(C(=O)OCc2cc(=O)n3nc(-c4cccs4)sc3n2)c1 returned POLH inh inconclusive, POLB inh 20µM*, POLI inh 89µM* and POLK inh inconclusive.
O=C(COC(=O)Cc1ccccc1[N+](=O)[O-])NC1CCCC1 was read as WRN helicase inh -4%, POLH inh -6%, L3MBTL1 block 2%, POLB inh -1%, POLI inh 80% and POLK inh -4%.
For O=C(O)c1ccccc1CSc1ncn[nH]1 the results were WRN helicase inh 2%, POLH inh -5%, POLB inh 25%, POLI inh 91% and POLK inh 11%.
Clc1ccccc1-c1nc(NCc2cccs2)c2ccccc2n1 was read as POLK inh 32µM*.
Screening CCOC(=O)C1(CC2CC2)CCN(Cc2ccc(OC)cc2F)CC1 returned WRN helicase inh -4%, POLH inh -21%, L3MBTL1 block 47%, POLB inh 89µM*, POLI inh 156% and POLK inh -24%.
For CC(=O)c1cccc(NC(=O)c2sc3nc4c(cc3c2N)CCCC4)c1 the results were POLH inh 79µM*, POLB inh inconclusive, POLI inh -5% and POLK inh 9%.
CC1=Nc2cc(C(=O)O)ccc2Sc2ccc(Br)cc21 was read as WRN helicase inh -8%[57.1 µM], POLH inh 50µM*, L3MBTL1 block -3%, POLB inh 1%, POLI inh inconclusive and POLK inh inconclusive.
`CCCCNC(=O)c1ccc(Cn2c(=S)[nH]c3c([nH]c4ccc(OC)cc43)c2=O)cc1` gave WRN helicase inh -30%, POLH inh inconclusive, L3MBTL1 block 2%, POLB inh inconclusive, POLI inh 12% and POLK inh -13%.
CCn1c(=O)c(CCC(=O)N2CCOCC2)c(C)c2c(C)nn(-c3ccccc3)c21 was read as WRN helicase inh -3%, POLH inh -10%, POLB inh -1%, POLI inh 34% and POLK inh -3%.
`CC(=O)N1CCN(C(=O)CCc2nc3sc4c(c3c(=O)[nH]2)CCCC4)CC1` gave WRN helicase inh 3%, POLH inh -16%, L3MBTL1 block 0%, POLB inh 29%, POLI inh -8% and POLK inh -14%.
O=C(Nc1ccc2nsnc2c1)C1CC1 was read as WRN helicase inh -35%[57.1 µM], POLH inh 0%, L3MBTL1 block inconclusive, POLB inh -2%, POLI inh 22% and POLK inh -11%.
Screening CCO[C@H]1OC(C(N)=O)=C[C@@H](C2CCCCC2)[C@@H]1CCCO returned WRN helicase inh -2%, POLH inh 2%, L3MBTL1 block 8%, POLB inh 9%, POLI inh 9% and POLK inh 1%.
`Cc1ccc(NC(=O)CN2C(=O)C3C4C=CC(C4)C3C2=O)cc1` (stereo not drawn) gave WRN helicase inh -9%, POLH inh -12%, POLB inh -18%, POLI inh 21% and POLK inh -11%.
`Cc1c(NC(=O)Cc2cccs2)cccc1[N+](=O)[O-]` gave WRN helicase inh -15%, POLH inh inconclusive, L3MBTL1 block -24%, POLB inh 35µM*, POLI inh 24% and POLK inh -13%.
`CC1CCN(C(=O)Nc2ccc3nc(-c4ccco4)c(-c4ccco4)nc3c2)CC1` gave POLI inh 14µM* and POLK inh 8.9µM*.
For COCCNC(=O)c1c(N)n(CCCn2ccnc2)c2nc3ccccc3nc12 the results were WRN helicase inh -12%, POLH inh 9%, L3MBTL1 block 16%, POLB inh 13%, POLI inh inconclusive and POLK inh 2%.
For CCOC(=O)C1(CCCc2ccccc2)CCN(C(=O)[C@@H]2C[C@@H](C)NC(=S)N2)CC1 the results were WRN helicase inh 8%, POLH inh -4%, L3MBTL1 block -1%, POLB inh 4%, POLI inh 45% and POLK inh -10%.
For CC1CCN(C(=O)c2nc[nH]c2C(=O)N2CCc3ccccc3C2)CC1 the results were WRN helicase inh 3%, POLH inh -24%, L3MBTL1 block 2%, POLI inh 41% and POLK inh 7%.

From PubChem BioAssay
